Source: ChEMBL document CHEMBL1961873, “Compounds: GSK PKIS; Assays: Nanosyn kinase panel” (2012)
Values joined by “and” are separate entries in the source; they are usually repeats but may differ in a detail not shown here. Equal entries are not always repeated.

Assays:
[1] = molecular target: Rho-associated protein kinase 1 (Homo sapiens) (UniProt Q13464); settings: at 1 µM;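 also: reported values are mean percent inhibition of ROCK1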
[2] = molecular target: Rho-associated protein kinase 2 (Homo sapiens) (UniProt O75116); settings: at 0.1 µM
Sequence of Rho-associated protein kinase 2 (Homo sapiens) (O75116 whole entry, looked up): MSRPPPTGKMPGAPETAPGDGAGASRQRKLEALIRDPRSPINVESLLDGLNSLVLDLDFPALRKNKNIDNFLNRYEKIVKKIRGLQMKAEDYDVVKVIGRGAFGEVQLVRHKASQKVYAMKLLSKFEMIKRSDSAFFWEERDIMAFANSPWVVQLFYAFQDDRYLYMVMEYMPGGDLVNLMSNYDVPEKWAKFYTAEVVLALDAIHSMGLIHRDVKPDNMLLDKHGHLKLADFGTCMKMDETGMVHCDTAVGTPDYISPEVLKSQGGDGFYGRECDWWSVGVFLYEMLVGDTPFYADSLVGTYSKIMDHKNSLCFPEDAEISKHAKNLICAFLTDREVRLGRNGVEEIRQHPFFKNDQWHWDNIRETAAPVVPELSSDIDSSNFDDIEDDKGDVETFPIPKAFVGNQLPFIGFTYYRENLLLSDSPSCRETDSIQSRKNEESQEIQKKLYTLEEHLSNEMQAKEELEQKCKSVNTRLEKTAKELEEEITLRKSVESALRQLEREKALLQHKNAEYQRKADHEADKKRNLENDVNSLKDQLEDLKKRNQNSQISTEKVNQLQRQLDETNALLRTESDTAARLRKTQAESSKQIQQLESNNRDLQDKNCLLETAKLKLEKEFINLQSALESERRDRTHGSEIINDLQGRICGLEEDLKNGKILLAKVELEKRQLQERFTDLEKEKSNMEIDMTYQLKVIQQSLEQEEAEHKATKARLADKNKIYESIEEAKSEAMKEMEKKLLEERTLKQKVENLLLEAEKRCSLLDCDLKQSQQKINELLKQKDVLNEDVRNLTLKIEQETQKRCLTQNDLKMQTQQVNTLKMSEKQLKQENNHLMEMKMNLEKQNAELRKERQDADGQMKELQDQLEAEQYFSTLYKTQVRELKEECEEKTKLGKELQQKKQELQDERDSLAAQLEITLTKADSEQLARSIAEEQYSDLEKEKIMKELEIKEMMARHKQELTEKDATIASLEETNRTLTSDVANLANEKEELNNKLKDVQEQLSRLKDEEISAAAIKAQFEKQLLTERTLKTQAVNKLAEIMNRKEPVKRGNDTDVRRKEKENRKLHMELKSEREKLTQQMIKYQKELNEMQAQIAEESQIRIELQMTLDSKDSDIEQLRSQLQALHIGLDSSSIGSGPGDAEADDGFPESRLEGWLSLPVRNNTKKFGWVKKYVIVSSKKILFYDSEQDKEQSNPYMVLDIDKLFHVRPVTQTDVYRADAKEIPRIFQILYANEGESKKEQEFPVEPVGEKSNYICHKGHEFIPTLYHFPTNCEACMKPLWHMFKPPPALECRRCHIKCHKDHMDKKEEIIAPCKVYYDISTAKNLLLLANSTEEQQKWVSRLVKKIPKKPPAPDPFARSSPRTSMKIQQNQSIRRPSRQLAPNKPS

[3] = molecular target: Rho-associated protein kinase 2 (Homo sapiens) (UniProt O75116); settings: at 1 µM
[4] = molecular target: Ribosomal protein S6 kinase alpha-1 (Homo sapiens) (UniProt Q15418); settings: at 0.1 µM
Sequence of Ribosomal protein S6 kinase alpha-1 (Homo sapiens) (Q15418 whole entry): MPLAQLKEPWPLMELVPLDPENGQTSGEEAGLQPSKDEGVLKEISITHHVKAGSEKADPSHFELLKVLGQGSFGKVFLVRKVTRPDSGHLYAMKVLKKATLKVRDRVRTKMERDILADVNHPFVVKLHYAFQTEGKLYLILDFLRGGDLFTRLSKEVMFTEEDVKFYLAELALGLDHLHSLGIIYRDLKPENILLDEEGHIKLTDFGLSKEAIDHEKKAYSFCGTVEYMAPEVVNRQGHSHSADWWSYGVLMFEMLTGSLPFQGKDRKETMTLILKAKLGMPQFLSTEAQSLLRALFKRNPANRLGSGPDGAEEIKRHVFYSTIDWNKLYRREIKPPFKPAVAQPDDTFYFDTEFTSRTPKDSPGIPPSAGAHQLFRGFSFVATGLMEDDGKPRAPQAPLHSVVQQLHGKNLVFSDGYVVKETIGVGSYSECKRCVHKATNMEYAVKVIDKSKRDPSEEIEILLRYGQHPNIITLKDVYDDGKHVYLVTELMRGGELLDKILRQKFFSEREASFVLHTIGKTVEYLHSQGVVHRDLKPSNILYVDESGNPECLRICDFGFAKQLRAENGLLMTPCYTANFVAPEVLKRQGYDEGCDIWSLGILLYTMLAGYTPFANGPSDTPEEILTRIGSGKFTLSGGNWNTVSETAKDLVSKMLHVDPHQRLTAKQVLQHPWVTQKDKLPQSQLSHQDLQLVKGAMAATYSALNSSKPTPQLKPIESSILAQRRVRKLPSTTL

[5] = molecular target: Ribosomal protein S6 kinase alpha-1 (Homo sapiens) (UniProt Q15418); settings: at 1 µM
[6] = molecular target: Ribosomal protein S6 kinase alpha-3 (Homo sapiens) (UniProt P51812); settings: at 0.1 µM
Sequence of Ribosomal protein S6 kinase alpha-3 (Homo sapiens) (P51812 whole entry): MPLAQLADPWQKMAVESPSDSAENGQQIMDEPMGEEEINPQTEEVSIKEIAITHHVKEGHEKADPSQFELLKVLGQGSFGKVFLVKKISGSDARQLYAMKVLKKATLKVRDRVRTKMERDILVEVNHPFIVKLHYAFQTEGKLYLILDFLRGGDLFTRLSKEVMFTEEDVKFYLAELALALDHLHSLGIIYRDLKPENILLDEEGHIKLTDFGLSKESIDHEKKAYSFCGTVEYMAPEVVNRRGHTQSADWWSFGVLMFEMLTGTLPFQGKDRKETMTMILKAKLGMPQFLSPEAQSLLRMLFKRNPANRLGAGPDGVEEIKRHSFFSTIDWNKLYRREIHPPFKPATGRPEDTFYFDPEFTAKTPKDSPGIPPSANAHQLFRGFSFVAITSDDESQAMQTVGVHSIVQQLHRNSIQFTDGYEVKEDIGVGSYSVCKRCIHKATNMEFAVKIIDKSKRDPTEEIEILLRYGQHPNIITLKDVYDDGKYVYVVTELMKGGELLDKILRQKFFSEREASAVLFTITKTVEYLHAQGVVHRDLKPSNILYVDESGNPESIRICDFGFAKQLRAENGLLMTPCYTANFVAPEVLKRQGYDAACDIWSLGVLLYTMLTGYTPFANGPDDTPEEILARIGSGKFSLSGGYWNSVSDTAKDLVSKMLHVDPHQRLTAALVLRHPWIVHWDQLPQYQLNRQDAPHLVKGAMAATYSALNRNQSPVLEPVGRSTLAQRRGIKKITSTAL

[7] = molecular target: Ribosomal protein S6 kinase alpha-3 (Homo sapiens) (UniProt P51812); settings: at 1 µM
[8] = molecular target: Ribosomal protein S6 kinase alpha-2 (Homo sapiens) (UniProt Q15349); settings: at 0.1 µM
[9] = molecular target: Ribosomal protein S6 kinase alpha-2 (Homo sapiens) (UniProt Q15349); settings: at 1 µM
[10] = molecular target: Ribosomal protein S6 kinase alpha-6 (Homo sapiens) (UniProt Q9UK32); settings: at 0.1 µM
[11] = molecular target: Ribosomal protein S6 kinase alpha-6 (Homo sapiens) (UniProt Q9UK32); settings: at 1 µM
[12] = molecular target: T1, Serine/threonine-protein kinase Sgk1 (Homo sapiens) (UniProt O00141); settings: at 0.1 µM
T1 sequence (whole entry): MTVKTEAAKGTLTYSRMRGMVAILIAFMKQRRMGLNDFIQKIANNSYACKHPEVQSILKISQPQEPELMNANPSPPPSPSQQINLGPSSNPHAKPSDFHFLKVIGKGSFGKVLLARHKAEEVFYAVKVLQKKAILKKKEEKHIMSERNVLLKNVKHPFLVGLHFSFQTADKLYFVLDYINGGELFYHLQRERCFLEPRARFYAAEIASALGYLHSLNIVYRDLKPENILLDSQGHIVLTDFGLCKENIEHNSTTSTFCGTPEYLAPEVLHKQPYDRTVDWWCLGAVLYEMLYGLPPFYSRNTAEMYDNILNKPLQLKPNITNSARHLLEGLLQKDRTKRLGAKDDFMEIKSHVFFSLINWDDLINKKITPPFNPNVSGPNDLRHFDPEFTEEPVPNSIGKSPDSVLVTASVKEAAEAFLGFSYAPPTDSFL

[13] = molecular target: T1, Serine/threonine-protein kinase Sgk1 (Homo sapiens); settings: at 1 µM
[14] = molecular target: T2, Serine/threonine-protein kinase Sgk2 (Homo sapiens) (UniProt Q9HBY8); settings: at 0.1 µM
T2 sequence (whole entry): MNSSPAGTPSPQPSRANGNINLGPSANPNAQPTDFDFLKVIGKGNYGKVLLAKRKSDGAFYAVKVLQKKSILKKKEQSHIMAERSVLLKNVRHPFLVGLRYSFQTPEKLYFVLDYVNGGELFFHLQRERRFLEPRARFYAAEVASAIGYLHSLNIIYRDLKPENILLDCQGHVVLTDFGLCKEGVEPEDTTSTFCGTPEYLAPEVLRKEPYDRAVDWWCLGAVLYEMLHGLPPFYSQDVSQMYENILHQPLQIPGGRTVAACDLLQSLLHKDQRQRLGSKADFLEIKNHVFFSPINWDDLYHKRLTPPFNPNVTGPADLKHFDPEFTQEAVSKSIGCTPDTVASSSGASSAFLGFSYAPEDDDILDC

[15] = molecular target: T2, Serine/threonine-protein kinase Sgk2 (Homo sapiens); settings: at 1 µM
[16] = molecular target: T3, Serine/threonine-protein kinase Sgk3 (Homo sapiens) (UniProt Q96BR1); settings: at 0.1 µM
T3 sequence (whole entry): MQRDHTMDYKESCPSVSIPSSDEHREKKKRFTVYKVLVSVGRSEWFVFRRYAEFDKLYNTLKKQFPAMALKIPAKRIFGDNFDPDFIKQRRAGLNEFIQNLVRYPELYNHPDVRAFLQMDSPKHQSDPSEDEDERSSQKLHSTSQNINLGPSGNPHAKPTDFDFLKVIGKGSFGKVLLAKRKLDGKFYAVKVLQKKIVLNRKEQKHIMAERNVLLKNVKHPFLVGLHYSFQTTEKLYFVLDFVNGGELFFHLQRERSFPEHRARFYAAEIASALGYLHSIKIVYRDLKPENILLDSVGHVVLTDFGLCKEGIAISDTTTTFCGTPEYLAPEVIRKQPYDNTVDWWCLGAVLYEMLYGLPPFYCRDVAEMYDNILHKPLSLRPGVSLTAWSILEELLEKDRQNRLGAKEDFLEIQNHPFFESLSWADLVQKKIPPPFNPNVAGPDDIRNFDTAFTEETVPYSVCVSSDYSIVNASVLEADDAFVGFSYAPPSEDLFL

[17] = molecular target: T3, Serine/threonine-protein kinase Sgk3 (Homo sapiens); settings: at 1 µM
[18] = molecular target: 5'-AMP-activated protein kinase catalytic subunit alpha-1 (Homo sapiens) (UniProt Q13131); settings: at 0.1 µM
Sequence of 5'-AMP-activated protein kinase catalytic subunit alpha-1 (Homo sapiens) (Q13131 whole entry, looked up): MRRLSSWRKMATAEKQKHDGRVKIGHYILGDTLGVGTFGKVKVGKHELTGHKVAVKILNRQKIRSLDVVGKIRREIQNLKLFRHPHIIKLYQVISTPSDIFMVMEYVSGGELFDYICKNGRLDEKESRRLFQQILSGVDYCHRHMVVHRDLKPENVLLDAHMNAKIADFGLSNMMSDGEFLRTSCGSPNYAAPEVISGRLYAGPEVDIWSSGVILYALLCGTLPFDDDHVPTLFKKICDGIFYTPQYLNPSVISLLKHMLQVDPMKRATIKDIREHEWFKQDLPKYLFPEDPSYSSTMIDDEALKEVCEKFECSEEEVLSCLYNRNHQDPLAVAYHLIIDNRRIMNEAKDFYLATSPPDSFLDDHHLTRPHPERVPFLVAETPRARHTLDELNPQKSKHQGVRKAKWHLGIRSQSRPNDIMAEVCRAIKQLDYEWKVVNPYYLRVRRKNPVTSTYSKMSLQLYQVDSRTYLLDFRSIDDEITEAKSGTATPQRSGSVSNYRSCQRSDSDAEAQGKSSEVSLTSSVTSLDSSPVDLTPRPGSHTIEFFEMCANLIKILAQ

[19] = molecular target: 5'-AMP-activated protein kinase catalytic subunit alpha-1 (Homo sapiens) (UniProt Q13131); settings: at 1 µM
[20] = molecular target: 5'-AMP-activated protein kinase catalytic subunit alpha-2 (Homo sapiens) (UniProt P54646); settings: at 0.1 µM;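 also: mean inhibition measured on the AMPK complex of alpha2, beta1 and gamma1 subunits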

Sequence of Rho-associated protein kinase 1 (Homo sapiens) (Q13464 2-1354 limits assumed): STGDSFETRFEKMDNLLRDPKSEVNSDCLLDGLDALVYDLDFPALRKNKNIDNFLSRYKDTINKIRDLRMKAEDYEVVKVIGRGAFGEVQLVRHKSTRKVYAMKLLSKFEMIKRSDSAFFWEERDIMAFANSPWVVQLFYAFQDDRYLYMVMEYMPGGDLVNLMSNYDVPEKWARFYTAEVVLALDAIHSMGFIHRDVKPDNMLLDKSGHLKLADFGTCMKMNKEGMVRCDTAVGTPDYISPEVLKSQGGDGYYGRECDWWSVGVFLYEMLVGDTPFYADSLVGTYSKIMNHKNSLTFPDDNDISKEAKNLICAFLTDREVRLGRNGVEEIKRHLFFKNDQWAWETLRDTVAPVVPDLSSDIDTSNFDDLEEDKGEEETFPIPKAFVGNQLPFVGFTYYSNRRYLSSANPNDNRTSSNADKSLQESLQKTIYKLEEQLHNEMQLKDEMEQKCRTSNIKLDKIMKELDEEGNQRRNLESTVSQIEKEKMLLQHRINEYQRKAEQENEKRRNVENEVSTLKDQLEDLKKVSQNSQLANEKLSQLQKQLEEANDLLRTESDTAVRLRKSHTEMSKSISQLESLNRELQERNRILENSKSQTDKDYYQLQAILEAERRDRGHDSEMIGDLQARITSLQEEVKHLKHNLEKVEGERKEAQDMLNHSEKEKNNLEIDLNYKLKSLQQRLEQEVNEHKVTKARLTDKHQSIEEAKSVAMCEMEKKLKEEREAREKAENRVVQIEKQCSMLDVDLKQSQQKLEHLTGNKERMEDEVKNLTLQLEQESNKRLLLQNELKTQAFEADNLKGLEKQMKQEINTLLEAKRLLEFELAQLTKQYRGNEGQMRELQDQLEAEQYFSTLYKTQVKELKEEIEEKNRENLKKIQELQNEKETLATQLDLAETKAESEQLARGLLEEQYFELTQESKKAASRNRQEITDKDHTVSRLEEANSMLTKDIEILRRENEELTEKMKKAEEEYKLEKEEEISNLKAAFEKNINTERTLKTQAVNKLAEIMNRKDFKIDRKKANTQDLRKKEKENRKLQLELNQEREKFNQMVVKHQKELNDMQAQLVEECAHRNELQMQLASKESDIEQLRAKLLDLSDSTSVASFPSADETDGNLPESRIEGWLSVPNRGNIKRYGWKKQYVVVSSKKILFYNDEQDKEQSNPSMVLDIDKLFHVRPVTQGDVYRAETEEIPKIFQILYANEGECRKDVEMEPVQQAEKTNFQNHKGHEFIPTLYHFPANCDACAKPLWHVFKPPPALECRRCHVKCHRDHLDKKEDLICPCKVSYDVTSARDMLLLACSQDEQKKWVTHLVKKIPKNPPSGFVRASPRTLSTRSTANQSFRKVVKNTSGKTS

Structure (SMILES)	inhibition [1]	inhibition [2]	inhibition [3]	inhibition [4]	inhibition [5]	inhibition [6]	inhibition [7]	inhibition [8]	inhibition [9]	inhibition [10]	inhibition [11]	inhibition [12]	inhibition [13]	inhibition [14]	inhibition [15]	inhibition [16]	inhibition [17]	inhibition [18]	inhibition [19]	inhibition [20]
O=C(Nc1n[nH]c2nnc(-c3cccnc3)cc12)C1CC1	1.3%	0.06%	0.61%	0.83%	0.39%	0.41%	0.86%	0.73%	1.89%	0.32%	0.26%	0.71%	-0.17%	-0.62%	3.04%	-2.68%	-0.26%	-0.35%	0.39%	0.65%
COc1cc(N2CCN(C(C)C)CC2)ccc1Nc1nc(Nc2cccc3ncccc23)c2cc[nH]c2n1	0.37%	0.02%	0.45%	0.19%	3.05%	1.66%	5.2%	1.37%	3.33%	0.58%	2.88%	1.18%	-0.91%	-3.32%	-0.85%	0.42%	0.55%	0.27%	0.86%	0.57%
CCS(=O)(=O)c1ccc(OC)c(Nc2ncc(-c3cccc(C(C)=O)c3)o2)c1	2.14%	1.98%	6.73%	2.43%	5.75%	1.27%	3.54%	0.6%	3.67%	1%	2.13%	0.32%	5.11%	2.27%	3.41%	1.59%	2.93%	2.21%	4.72%	-0.37%
Cc1nnc(-c2cccc(-c3ccc(C(=O)NCC4CC4)cc3)c2)o1	2.23%	3.74%	6.19%	2.8%	4.92%	1.25%	1.76%	3.01%	2.85%	2.12%	2.8%	4.47%	10.8%	2.96%	7.09%	3.56%	7.89%	5.16%	6.56%	0.86%
c1ccc(-c2n[nH]cc2-c2ccnc(-c3ccc(OCCn4ccnc4)cc3)c2)nc1	5.6%	5.64%	7.73%	0.66%	4.31%	0.64%	3.85%	1.32%	1.36%	0.75%	1.74%	0.97%	2.43%	0.56%	0.22%	0.55%	2.01%	0.79%	3.29%	2.92%
Nc1nonc1-c1nc2cnccc2n1C1CC1	79.3% and 77.8%	56.4% and 54.3%	81% and 77.9%	66.3% and 63.6%	84.2% and 79.4%	46.1% and 47%	79% and 75.8%	67% and 69.5%	90.9% and 91.2%	10.3% and 11.7%	39.3% and 40.7%	2.58% and 2.55%	12.5% and 16.1%	8.13% and 8.47%	50.4% and 54.2%	20% and 22.1%	61.8% and 65.5%	5.9% and 3.15%	14.3% and 11.5%	1.84% and 3.94%
CC1=C(C(=O)Nc2ccc3[nH]nc(C)c3c2)C(c2ccc(C(F)(F)F)cc2)CC(=O)N1 (stereo not given)	89.8%	70.3%	83.8%	2.72%	11.3%	1.64%	17.2%	1.77%	9.89%	3.48%	18.9%	2.07%	7.21%	0.38%	5.99%	1.33%	6.15%	4.08%	24.4%	-0.12%
CCS(=O)(=O)c1ccc(OC)c(Nc2ncc(-c3cccc(F)c3)o2)c1	2.95%	3.63%	3.95%	2.84%	6.08%	1.12%	13.6%	4.07%	5.22%	2.2%	6.33%	2.66%	4%	0.06%	1.18%	3.85%	3.03%	2.82%	5.78%	7.22%
FC(F)(F)CNc1nccc(-c2cnn3ncccc23)n1	-0.11%	1.53%	0.94%	-0.21%	1.24%	1.65%	2.69%	0.89%	1.84%	0.72%	0.2%	1.25%	1.46%	0%	0.87%	2.93%	4.28%	1.91%	2.67%	0.68%
CNC(=O)c1cncc(/C=C/c2ccccc2C)c1	1.27%	4.29%	8.78%	2.39%	4.99%	2.14%	3.84%	0.87%	2.74%	0.45%	0.63%	3.1%	5.48%	2.67%	0.66%	1.58%	4.02%	3.16%	7.91%	2.05%
CC(C)c1ccc(-c2cc(-c3c[nH]nc3-c3ccccn3)ccn2)cc1	1.96%	0.45%	1.63%	-0.37%	1.19%	-0.1%	0.24%	1.17%	1.83%	0.05%	-0.11%	1.94%	0.95%	3.97%	3.85%	0.19%	-1.62%	-0.34%	-1.2%	0.19%
COc1c(C(N)=O)cc(-c2ccc(Cl)cc2)cc1-c1ccc(S(N)(=O)=O)cc1	3.19%	2.99%	5.06%	1.96%	2.12%	1.72%	2.53%	2.4%	2.98%	2.25%	3.2%	0.41%	2.71%	5.14%	5%	1.37%	3%	1.83%	4.47%	7.86%
Fc1ccc(Nc2nccc(-c3c(-c4ccc(C(F)(F)F)cc4)nn4ncccc34)n2)cc1F	2.54%	1.24%	2.36%	0.24%	-0.46%	-0.49%	-1.74%	1.11%	2.41%	1.29%	0.66%	2.17%	2.25%	0.8%	-0.85%	2.84%	1.5%	1.79%	0.39%	1.16%
NS(=O)(=O)c1cccc(N/C=C2\C(=O)Nc3ccccc32)c1	3.96%	2.91%	5.46%	3.72%	17.6%	2.42%	15.2%	5.57%	26.2%	4.77%	22.4%	6.58%	26.9%	4.31%	11.5%	6%	5.21%	3.31%	12%	4.65%
